The results in this text go back to ChEMBL document CHEMBL3988442, “University of Dundee, Small-Polar-MMV Screening Library” (2021).

The assay deals with AMP-activated protein kinase, AMPK (Homo sapiens) (UniProt P54646+O43741+P54619+Q9UGJ0+Q9Y478+Q13131+Q9UGI9). Briefly: AMP-dependent Kinase enzyme assay. An in vitro enzyme assay that detects ADP turnover that is directly proportional to AMPK activity. This uses naive AMPK that is activated during the assay with MK-8722. Format: functional. Further details: scale not given: direction of the effect not stated beside the values. The note with it: 30 µM.
Turning to `CN1CCCCC1(C)C(=O)N1CCC(c2ccccn2)CC1` (stereo not given), the Percent Effect was -3.58%.

With `CS(=O)(=O)NCC1Cc2ccccc2O1` (stereo not given), the Percent Effect was -1.87%.

Take `CSCC(=O)N1CCN(CC(O)C(C)(C)C)CC1` (stereo not given): the Percent Effect was -3.62%.

In the case of `O=C(C1CCOC1)N1CCN(CC(F)(F)F)c2ccccc21` (stereo not given), the Percent Effect worked out at 11.6%.

For the compound `Nc1nccnc1C(=O)NC1CCCN(Cc2c(F)cccc2F)C1` (stereo not given), the Percent Effect came to 26.8%.

Turning to `O=C1CN([C@@H]2CC[C@@H](NS(=O)(=O)c3ccccc3)[C@H]2O)CCN1`, the Percent Effect is 11.7%.

As to `CN(CC(=O)NC(C)(C)C)Cc1cccc2c1OCCO2`, the Percent Effect was -9.42%.

For `CCNC(=O)c1ccnc(CC2COc3c(cccc3OC)C2)c1` (stereo not given), the Percent Effect was -3.13%.

With `CN(Cc1cn(C2CCNCC2)nn1)CC1CCCO1` (stereo not given), the Percent Effect amounted to 3.31%.

`COc1ccc(S(=O)(=O)NC(=O)C(C)OC)c(OC)c1` (stereo not given): the Percent Effect was -4.37%.

Regarding `CCC(CN1CCCC1)n1cncc1-c1cnn(-c2ccc(F)cc2)c1` (stereo not given), the Percent Effect worked out at 12.9%.

Turning to `CC(C)OCCN1CCC(Nc2ncccn2)CC1`, the Percent Effect is -1.19%.

On to `CCS(=O)(=O)Nc1ccc2[nH]c(C3CCC3)nc2c1`, for which the Percent Effect was -4.1%.

For `COc1ccc(C)nc1NC(=O)Cc1c(C)nn(C)c1C`, the Percent Effect is 2.12%.

As for `CCCC(C#N)NC(=O)c1sccc1CC` (stereo not given), the Percent Effect came out at 6.7%.

`CCN(C)S(=O)(=O)N1CCC(C(O)c2ccc(Cl)cc2)CC1` (stereo not given): the Percent Effect came to 1.46%.

In the case of `CC1(C)OC(=O)N(CCOc2ccc(F)cc2)C1=O`, the Percent Effect turned out to be 5.04%.

For the compound `CC(C)N(C)S(=O)(=O)c1ccc2c(c1)CCN(C(=O)c1cscn1)C2`, the Percent Effect is -3.43%.

On to `CNC(=O)c1cn2cc(-c3cccc(Cl)c3)n(CC=C(C)C)c(=O)c2n1`, for which the Percent Effect came out at 2.79%.

For the compound `NC(=O)CN(Cc1ncc(-c2ccc(F)cc2)o1)C1CCCC1`, the Percent Effect was -3.13%.

As to `Cc1cccc(C(C(=O)NC(C)(C)CN2CCOCC2)N(C)C)c1` (stereo not given), the Percent Effect is -14.1%.

`N#CCCn1cnc2c(Br)cccc2c1=O`: the Percent Effect is -5.95%.

In the case of `COC(=O)c1ccc(CN(C(C)C)C(C)C)o1`, the Percent Effect came out at 3.89%.

With `Cc1noc(C)c1CC(=O)N1CCCC(Cn2ccnc2C)C1` (stereo not given), the Percent Effect is -4.07%.

As to `CCNC(=O)[C@@H]1C[C@H](N)CN1c1cc(C(F)(F)F)nc(N2CCCC2)n1`, the Percent Effect is 2.77%.

On to `CC(C)c1nc(C2CCCN2CCNS(C)(=O)=O)no1` (stereo not given), for which the Percent Effect amounted to 9.75%.

Turning to `CN(C)c1ccc(C(=O)Nc2ccn(CCc3ccncc3)n2)cc1`, the Percent Effect worked out at 10.3%.

For the compound `Cc1n[nH]c(C)c1CCN(C)C(=O)c1ccc(CN2CCCCC2)cc1`, the Percent Effect was -2.68%.

In the case of `COCCN(Cc1ccccc1)C(=O)c1cnn(C)c1C`, the Percent Effect came to 2.02%.

For `CC1CCCCN1C(=O)COc1nc(Cc2ccc(F)cc2)no1` (stereo not given), the Percent Effect stood at 2.51%.

As to `C=C(C)CN(CC)C(=O)CN1CCCC1C(=O)N(C)C` (stereo not given), the Percent Effect amounted to 3.77%.

Consider `Cc1cnc(N2CCN(C)CC2)nc1-c1ccnn1C`, for which the Percent Effect was -3.23%.

In the case of `Fc1ccc(C2(CNCCc3cccs3)CCOC2)cc1` (stereo not given), the Percent Effect is -3.1%.

As for `CC(C)CNC(=O)c1sccc1-n1cnnn1`, the Percent Effect was 10.8%.

With `Cc1noc(C)c1-c1n[nH]c2c1CN(S(=O)(=O)c1cccnc1)CC2`, the Percent Effect stood at 1.02%.

For `OCc1csc(N2C[C@@H](CN3CCCCCC3)[C@@H](CO)C2)n1`, the Percent Effect was -3.32%.

On to `Cc1noc(C)c1CCCNC(=O)Nc1ccc2c(c1)CC(=O)N2`, for which the Percent Effect was 33.6%.

For the compound `CN(Cc1ccc(C#N)cc1)CC1CCS(=O)(=O)C1` (stereo not given), the Percent Effect is 7.17%.

For the compound `CCN(CC(=O)NC(C)C)C(=O)c1csc(Cc2ccccc2)n1`, the Percent Effect was -2.97%.

For the compound `O=c1c(CN2CCCCC2)coc2ccc(Cl)cc12`, the Percent Effect was -4.07%.
